According to PubChem BioAssay (NCI):
Compounds without any hit were thinned out: in the full panel of roughly 79,000, 15% have a hit. Active and inactive are the calls of the source. Cut-off read from the data, not from the text of the source: active = growth inhibition above about 70%; inactive = the rest.

Assay: NCI Yeast Anticancer Drug Screen. Data for the mlh1 rad18 strain (AID 175)
Details: S. cerevisiae mlh1 rad18 strain growth inhibition; at 50.0 µM; hits give high values
Method: Growth inhibition of yeast strains with defined genetic alterations is measured as a screen for potential anti-cancer activity. Selected strains with alterations in DNA damage repair or cell cycle control were exposed to compounds and growth inhibition was measured relative to vehicle treated controls. The strain used in this assay is mlh1 rad18

Compound | growth inhibition
CC1(O)OC(COc2ccc(Cl)cc2)COC1O (stereo not given) | 18.9% (inactive)
CCc1nc(N)nc(N)c1-c1ccc(Cl)cc1 | -21.2% (inactive)
Cc1ccc(C(=O)NC2c3ccccc3Oc3ccccc32)cc1 | -5% (inactive)
CN(C)CCC(=O)c1ccc(O)cc1 | -9.45% (inactive)
COCCOCCCl | -6.7% (inactive)
Cc1ccc(N)cc1[N+](=O)[O-] | 15.8% (inactive)
S=C(Nc1ccccc1)N1CCCCC1 | -8.4% (inactive)
O=C1N(C[P+](c2ccccc2)(c2ccccc2)c2ccccc2)CCCN1C[P+](c1ccccc1)(c1ccccc1)c1ccccc1 | 12.3% (inactive)
O=C(/C(=N/O)c1ccccc1)c1ccccc1 | 12.2% (inactive)
O=C(CCNNC(=O)c1ccncc1)NCc1ccccc1 | 7.3% (inactive)
O=C(Cc1nc2ccc([N+](=O)[O-])cc2nc1CC(=O)c1ccccc1)c1ccccc1 | -1.1% (inactive)
O=C(/C=C/C(=O)c1ccccc1)c1ccccc1 | 51.1% (inactive)
O=C(O)c1cccc([N+](=O)[O-])c1O | 14.4% (inactive)
COc1ccccc1C1OC2=Nc3cc(C)c(C)cc3NC2C1=O (stereo not given) | 5.95% (inactive)
OCc1ccc(-c2ccc(-c3ccc(CO)s3)o2)s1 | 90.7% (active)
COc1cc(OC)c2ccc(=O)oc2c1 | 24.1% (inactive)
O=[N+]([O-])c1cccc(C(F)(F)F)c1 | -9.85% (inactive)
COC(=O)C(O)c1ccccc1 (stereo not given) | 20% (inactive)
CC1CCC2C(C)(C)C3CC12CC1OC13C (stereo not given) | -14.5% (inactive)
CCN(CC)C(=O)/C=C(/C)c1ccccc1 | -29.8% (inactive)

Compound | growth inhibition
O=C(N/N=C\c1cc(Br)cc(Br)c1O)N/N=C/c1cc(Br)cc(Br)c1O | 33.2% (inactive)
NC(N)=Nc1cc2ccccc2c2ccccc12 | -4.95% (inactive)
CC(=O)CC(=O)N(C)C | 24.2% (inactive)
CC1(C)/C(=C\CO)C2CCC1C2 (stereo not given) | 3.7% (inactive)
CC(=O)N(C)c1ccc([N+](=O)[O-])cc1 | 1.3% (inactive)
Cc1cc(N)ccc1-c1ccc(N)cc1C | 37.8% (inactive)
O=C(NCc1ccco1)Nc1c(Cl)cc(Cl)cc1Cl | -3.6% (inactive)
CCN(CC)CCNc1ccc(CO)c2sc3ccccc3c(=O)c12 | -14.4% (inactive)
O=c1cc2oc3cc(O)c(O)cc3c(-c3ccccc3O)c-2cc1O | 26.4% (inactive)
N#CSc1cc(S(N)(=O)=O)ccc1N | 32% (inactive)
O=[N+]([O-])c1ccc(N=Nc2ccc(O)c3ccccc23)cc1 | -9.35% (inactive)
CC(=O)OC1CC2C(C)(C)OC3CC(=O)OCC32C2CCC3(C)C(=CCC3c3ccoc3)C12C (stereo not given) | 1.1% (inactive)
CCOC(=O)C1=C(C)NC(=O)NC1c1cccs1 (stereo not given) | -20.1% (inactive)
Cc1cc(Cc2cc(C)c(N)cc2N)c(N)cc1N | 15.9% (inactive)
Cc1ccccc1C1N=C2Oc3ccccc3C=C2C(=O)N1 (stereo not given) | -32.5% (inactive)
O=c1[nH][nH]c(=O)c2cc([N+](=O)[O-])ccc12 | 18.1% (inactive)
O=c1cc(-c2ccccc2)[nH]c(=S)[nH]1 | -9.55% (inactive)
O=c1cc(-c2ccccc2)[nH]c2c1CCCC2 | -3.5% (inactive)
CCCCCCCCO | -13.2% (inactive)
Cc1cc(C(O)(c2ccc(Nc3ccccc3)cc2)c2ccc(Nc3ccc(S(=O)(=O)O)cc3)cc2)ccc1N (stereo not given) | -34.6% (inactive)
